What all share (set-up): scale not given: direction of the effect not stated beside the values
In experiment [1] the target is Protein translocase subunit SecA (Escherichia coli (strain K12)) (UniProt P10408). In words: Assay to Identify E. coli SecA ATPase Inhibitors. It is filed as functional. To be noted: 30 µM.
In experiment [2] the target is T1, Ubiquitin-activating enzyme e1, putative (Leishmania donovani (strain BPK282A1)) (UniProt E9BSI1).
T1 sequence (whole entry): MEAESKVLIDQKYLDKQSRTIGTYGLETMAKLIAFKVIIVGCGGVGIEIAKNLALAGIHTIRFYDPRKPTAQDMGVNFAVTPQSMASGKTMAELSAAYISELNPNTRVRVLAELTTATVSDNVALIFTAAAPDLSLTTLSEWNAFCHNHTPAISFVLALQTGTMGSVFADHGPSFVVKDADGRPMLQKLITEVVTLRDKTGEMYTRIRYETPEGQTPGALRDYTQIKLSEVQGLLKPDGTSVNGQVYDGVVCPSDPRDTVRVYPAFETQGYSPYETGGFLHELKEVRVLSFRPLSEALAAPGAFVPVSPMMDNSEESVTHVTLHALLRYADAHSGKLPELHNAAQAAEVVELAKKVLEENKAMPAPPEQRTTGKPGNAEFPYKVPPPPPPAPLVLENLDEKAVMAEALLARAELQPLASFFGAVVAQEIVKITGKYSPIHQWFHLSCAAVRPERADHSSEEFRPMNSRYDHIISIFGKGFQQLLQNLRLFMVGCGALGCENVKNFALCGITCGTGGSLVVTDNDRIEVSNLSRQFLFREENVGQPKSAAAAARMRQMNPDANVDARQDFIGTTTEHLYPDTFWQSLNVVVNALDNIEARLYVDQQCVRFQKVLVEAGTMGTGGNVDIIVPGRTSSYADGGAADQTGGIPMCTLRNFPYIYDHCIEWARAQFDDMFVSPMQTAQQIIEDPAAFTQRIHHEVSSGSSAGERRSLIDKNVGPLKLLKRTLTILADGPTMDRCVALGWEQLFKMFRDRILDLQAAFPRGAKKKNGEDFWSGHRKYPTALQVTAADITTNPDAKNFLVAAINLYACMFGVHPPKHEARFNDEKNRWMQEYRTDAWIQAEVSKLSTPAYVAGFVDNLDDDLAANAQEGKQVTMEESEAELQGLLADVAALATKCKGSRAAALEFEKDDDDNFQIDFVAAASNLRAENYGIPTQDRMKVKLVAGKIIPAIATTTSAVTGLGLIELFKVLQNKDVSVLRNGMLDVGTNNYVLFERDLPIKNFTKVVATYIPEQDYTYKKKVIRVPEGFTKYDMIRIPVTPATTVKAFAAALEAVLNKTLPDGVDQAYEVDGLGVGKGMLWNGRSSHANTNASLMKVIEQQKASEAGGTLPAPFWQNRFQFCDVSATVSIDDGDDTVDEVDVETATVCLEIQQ
In words: Leishmania donovani Ubiquitin Activating Enzyme (LdE1). It is filed as functional. To be noted: 30 µM.

The target of experiment [3] is AMP-activated protein kinase, AMPK (Homo sapiens) (UniProt P54646+O43741+P54619+Q9UGJ0+Q9Y478+Q13131+Q9UGI9). Nature of the experiment: AMP-dependent Kinase enzyme assay. An in vitro enzyme assay that detects ADP turnover that is directly proportional to AMPK activity. This uses naive AMPK that is activated during the assay with MK-8722. It is filed as functional. To be noted: 30 µM.

Experiment [4] addresses Sialic acid-binding Ig-like lectin 9 (Homo sapiens) (UniProt Q9Y336). Nature of the experiment: Hs-Siglec9 ALPHAscreen SOP 20170721. To be noted: 10 µM. Background: In Alpha technology, singlet oxygen from a donor bead excites a nearby acceptor bead.
In experiment [5] the test system is Trypanosoma cruzi. In words: Trypanosoma cruzi phosphomannomutase and mannose-1-phosphate guanylyltransferase assay. It is filed as functional. To be noted: 10 µM.
For experiment [6], the target named is T2, Arginase-2, mitochondrial (Homo sapiens) (UniProt P78540).
T2 sequence (whole entry): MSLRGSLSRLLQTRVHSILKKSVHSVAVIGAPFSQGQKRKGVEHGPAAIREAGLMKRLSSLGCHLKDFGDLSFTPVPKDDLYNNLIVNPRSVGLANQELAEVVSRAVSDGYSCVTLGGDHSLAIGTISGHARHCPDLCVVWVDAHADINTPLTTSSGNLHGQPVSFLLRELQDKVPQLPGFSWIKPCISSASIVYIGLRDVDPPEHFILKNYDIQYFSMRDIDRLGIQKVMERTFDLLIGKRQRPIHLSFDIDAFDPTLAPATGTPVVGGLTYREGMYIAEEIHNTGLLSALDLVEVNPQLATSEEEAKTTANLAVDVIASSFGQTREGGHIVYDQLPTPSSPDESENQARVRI
Nature of the experiment: in vitro enzyme assay to detect the production of urea directly proportional to the activity of Arginase II. Further: in the data most compounds retested in dose-response had high values. It is filed as functional. To be noted: 33.3 µM.

Experiment [7] concerns the target T3, Proteasome subunit beta (Trypanosoma cruzi) (UniProt O96673).
T3 sequence (whole entry): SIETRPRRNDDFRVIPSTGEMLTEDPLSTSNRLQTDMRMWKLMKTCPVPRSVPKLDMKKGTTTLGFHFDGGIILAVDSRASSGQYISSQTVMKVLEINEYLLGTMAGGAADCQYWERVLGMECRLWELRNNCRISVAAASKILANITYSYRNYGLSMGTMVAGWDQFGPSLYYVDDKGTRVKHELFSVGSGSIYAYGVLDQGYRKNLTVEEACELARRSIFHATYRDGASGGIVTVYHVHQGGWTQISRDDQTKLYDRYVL
Nature of the experiment: Trypanosoma cruzi proteasome chymotrypsin-like activity (TcProtChymo) assay. Further: in the data most compounds retested in dose-response had high values. It counts as functional. To be noted: 9.37 µM.

For experiment [8], the species on record is Homo sapiens. In words: To identify inhibition of the IFN signalling (Jak-Stat) pathway via expression of an eGFP reporter gene under the control of an IFN-stimulated response element (ISRE) containing MxA promoter. To be noted: 30 µM. It counts as functional. (In a reporter assay the amount or activity of a reporter protein is the signal.)
Experiment [9] concerns the target T4, Tyrosyl-tRNA synthetase, putative (Trypanosoma cruzi (strain CL Brener)) (UniProt Q4DSP6).
T4 sequence (whole entry): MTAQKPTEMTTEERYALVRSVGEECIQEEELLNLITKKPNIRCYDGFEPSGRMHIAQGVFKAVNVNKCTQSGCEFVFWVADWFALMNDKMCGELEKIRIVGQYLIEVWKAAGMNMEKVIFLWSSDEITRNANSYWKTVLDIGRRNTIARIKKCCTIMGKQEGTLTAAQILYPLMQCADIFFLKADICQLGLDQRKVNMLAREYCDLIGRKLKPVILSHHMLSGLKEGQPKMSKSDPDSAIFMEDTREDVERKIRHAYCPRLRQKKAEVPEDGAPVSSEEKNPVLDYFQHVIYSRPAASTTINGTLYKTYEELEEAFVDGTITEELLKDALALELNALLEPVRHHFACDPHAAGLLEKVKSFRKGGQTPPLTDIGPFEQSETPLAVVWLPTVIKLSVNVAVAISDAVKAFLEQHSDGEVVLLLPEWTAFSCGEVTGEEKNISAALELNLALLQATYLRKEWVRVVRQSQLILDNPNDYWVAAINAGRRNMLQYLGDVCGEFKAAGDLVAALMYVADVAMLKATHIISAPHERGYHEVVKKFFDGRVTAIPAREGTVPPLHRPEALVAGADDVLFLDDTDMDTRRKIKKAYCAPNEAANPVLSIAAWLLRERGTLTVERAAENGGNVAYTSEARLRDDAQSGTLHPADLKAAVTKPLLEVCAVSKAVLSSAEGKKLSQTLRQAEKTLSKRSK
In words: Trypanosoma cruzi tyrosyl tRNA synthetase (TcYRS) _High Tyrosine SOP. Further: in the data most compounds retested in dose-response had high values. It counts as functional. To be noted: 30 µM.

In experiment [10] the target is T4, Tyrosyl-tRNA synthetase, putative (Trypanosoma cruzi (strain CL Brener)). In words: Trypanosoma cruzi tyrosyl tRNA synthetase (TcYRS) SOP. It counts as functional. To be noted: 30 µM.
Experiment [11] deals with Chromo domain-containing protein 1 (Saccharomyces cerevisiae (strain ATCC 204508 / S288c) (Baker's yeast)) (UniProt P32657). In words: ScCHD-1 Enzyme Inhibition Assay. Further: in the data most compounds retested in dose-response had high values. It counts as functional. To be noted: 30 µM.
Sequence of Chromo domain-containing protein 1 (Saccharomyces cerevisiae (strain ATCC 204508 / S288c) (Baker's yeast)) (P32657 whole entry, the tested form may be a part): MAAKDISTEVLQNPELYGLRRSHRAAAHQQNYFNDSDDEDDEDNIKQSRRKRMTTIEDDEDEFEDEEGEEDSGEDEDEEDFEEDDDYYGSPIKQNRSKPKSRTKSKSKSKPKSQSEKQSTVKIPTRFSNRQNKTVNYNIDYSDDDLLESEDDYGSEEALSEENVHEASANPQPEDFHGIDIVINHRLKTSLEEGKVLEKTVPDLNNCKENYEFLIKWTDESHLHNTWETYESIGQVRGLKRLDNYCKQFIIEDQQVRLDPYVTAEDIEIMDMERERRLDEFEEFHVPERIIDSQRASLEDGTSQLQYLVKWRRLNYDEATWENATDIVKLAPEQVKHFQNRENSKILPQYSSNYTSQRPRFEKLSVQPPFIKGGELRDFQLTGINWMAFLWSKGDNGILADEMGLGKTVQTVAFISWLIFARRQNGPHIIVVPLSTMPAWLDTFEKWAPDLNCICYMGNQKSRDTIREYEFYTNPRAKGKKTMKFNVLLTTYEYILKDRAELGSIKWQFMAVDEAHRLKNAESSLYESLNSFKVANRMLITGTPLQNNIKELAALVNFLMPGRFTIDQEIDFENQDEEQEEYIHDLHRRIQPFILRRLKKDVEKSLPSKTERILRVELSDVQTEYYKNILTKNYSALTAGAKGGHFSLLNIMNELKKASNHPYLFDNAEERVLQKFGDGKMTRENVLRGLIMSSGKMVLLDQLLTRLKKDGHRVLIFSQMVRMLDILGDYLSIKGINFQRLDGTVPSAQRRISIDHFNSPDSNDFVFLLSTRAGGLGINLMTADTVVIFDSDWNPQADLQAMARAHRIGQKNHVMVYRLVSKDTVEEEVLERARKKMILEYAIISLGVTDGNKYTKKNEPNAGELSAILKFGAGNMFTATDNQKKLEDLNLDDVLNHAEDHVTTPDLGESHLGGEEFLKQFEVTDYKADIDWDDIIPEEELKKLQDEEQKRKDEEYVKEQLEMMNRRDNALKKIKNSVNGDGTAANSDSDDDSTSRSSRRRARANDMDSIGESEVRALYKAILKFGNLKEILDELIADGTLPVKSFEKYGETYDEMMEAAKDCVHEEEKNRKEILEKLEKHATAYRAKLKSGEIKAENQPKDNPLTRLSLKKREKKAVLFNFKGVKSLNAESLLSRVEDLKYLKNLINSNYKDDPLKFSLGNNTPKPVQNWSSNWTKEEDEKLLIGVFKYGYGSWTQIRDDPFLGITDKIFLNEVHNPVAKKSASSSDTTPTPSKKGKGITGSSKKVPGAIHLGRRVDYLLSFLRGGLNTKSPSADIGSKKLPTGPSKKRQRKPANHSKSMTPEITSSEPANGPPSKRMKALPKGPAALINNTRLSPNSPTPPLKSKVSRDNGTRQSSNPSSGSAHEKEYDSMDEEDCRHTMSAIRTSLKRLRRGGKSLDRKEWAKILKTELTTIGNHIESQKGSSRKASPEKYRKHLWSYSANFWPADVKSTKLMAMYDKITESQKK

For some of these results: Results with a measured potency or affinity are listed apart.

Sequence of Protein translocase subunit SecA (Escherichia coli (strain K12)) (P10408 whole entry): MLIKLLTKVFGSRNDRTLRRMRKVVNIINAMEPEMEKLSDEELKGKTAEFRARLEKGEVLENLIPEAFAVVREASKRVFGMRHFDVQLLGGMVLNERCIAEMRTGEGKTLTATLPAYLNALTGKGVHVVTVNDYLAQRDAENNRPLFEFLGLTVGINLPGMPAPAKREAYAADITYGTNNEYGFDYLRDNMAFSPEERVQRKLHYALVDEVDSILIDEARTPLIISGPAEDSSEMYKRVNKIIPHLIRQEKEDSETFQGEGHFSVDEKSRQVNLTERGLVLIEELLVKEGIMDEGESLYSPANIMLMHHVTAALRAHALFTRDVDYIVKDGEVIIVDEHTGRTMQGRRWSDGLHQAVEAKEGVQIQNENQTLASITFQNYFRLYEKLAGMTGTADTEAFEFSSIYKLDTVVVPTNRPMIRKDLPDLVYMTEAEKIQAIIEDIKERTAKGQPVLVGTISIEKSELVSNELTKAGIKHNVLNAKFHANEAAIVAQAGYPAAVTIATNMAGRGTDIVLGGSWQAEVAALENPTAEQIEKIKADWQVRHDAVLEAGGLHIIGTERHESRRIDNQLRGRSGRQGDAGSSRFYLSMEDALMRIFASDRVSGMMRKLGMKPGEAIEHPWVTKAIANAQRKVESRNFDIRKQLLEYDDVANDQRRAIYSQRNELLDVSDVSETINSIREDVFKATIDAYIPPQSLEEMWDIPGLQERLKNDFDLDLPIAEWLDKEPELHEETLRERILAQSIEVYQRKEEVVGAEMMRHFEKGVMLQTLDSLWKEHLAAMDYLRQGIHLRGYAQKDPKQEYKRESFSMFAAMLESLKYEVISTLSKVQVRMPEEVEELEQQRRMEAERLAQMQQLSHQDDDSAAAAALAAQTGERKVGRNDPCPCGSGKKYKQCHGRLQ
Sequence of Sialic acid-binding Ig-like lectin 9 (Homo sapiens) (Q9Y336 whole entry): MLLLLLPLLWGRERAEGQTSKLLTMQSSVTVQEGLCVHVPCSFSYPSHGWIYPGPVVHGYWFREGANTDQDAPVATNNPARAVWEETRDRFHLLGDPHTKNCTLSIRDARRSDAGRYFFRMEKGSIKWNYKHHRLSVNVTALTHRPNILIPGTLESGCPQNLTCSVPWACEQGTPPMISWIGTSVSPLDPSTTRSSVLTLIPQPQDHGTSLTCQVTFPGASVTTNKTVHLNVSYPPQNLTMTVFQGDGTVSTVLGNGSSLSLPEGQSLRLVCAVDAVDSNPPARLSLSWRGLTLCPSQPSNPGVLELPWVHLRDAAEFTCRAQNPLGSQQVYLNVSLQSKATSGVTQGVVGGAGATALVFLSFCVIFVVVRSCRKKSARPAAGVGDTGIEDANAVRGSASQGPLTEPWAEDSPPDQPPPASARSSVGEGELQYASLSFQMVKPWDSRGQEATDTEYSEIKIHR

As to `CC(=O)N1CCN(C(=O)c2cnn(-c3ccccc3Cl)c2)CC1`, the Percent Effect in experiment [1] was -5.95%; in [2], 21.6%; in [3], -7.37%; in [4], 17.5%; in experiment [5] it was 6.32%; in experiment [6] it was -8.82%. Further, the Percent Effect in experiment [7] was 9.19%; in experiment [8], 13.8%; in [9], 8.37%; in experiment [10], 18.5%; in experiment [11], -9.57%.
For the compound `CC(C(=O)NCc1ccnc(N(C)C)c1)n1cncn1` (stereo not drawn), the Percent Effect in experiment [1] was -2.02%; in [2], 2.7%; in experiment [3], -7.17%; in experiment [4] it was 7.55%; in [5] it was 8.88%; in [6] it was -0.476%. In addition, the Percent Effect in [7] is 17.2%; in experiment [8] it was -1.73%; in experiment [9], 5.82%; in experiment [10], 9.76%; in [11] it was -3.72%.
`CC(C)n1ccnc1C1CCCN(c2ccccn2)C1` (stereo not drawn): the Percent Effect in [1] was -4.71%; in [2] it was 5.33%; in experiment [3] it was -0.644%; in [4], 4%; in experiment [5], -2.43%; in experiment [6], 0%. Also, the Percent Effect in experiment [7] is 18.7%; in [8] it was 15.1%; in experiment [9] it was 3.83%; in [10], 11.1%; in experiment [11] it was -7.89%.
In the case of `CN1CCC(C(=O)NCc2nncn2-c2ccccc2)CC1=O` (stereo not drawn), the Percent Effect is -2.63% in experiment [1]; 5.41% in [2]; -5.14% in [3]; 5.74% in [4]; -3.87% in experiment [5]; -2% in experiment [6]. Also, the Percent Effect in experiment [7] is 0%; in experiment [8], 13.5%; in [9], 4.43%; in [10], 1.24%; in [11], -2.07%.
On to `COCc1noc(C2(c3ccc(F)cc3)CCOCC2)n1`, for which the Percent Effect was 3.24% in [1]; 8.11% in [2]; 7.86% in [3]; 11.7% in experiment [4]; -7.72% in experiment [5]; -3.81% in experiment [6]. Besides, the Percent Effect in experiment [7] was 11.4%; in experiment [8], 40.2%; in experiment [9], 0.529%; in experiment [10], -2.44%; in experiment [11] it was -5.88%.
Take `Cc1ccc(CN2C[C@@H]3COC[C@H](NS(C)(=O)=O)[C@@H]3C2)o1`: the Percent Effect in experiment [1] was -3.56%; in experiment [2], 13.3%; in experiment [3] it was 3.44%; in experiment [4] it was -1.89%; in [5] it was -4.05%; in experiment [6] it was -56.8%. For the same compound, the Percent Effect in experiment [7] is 7.86%; in experiment [8], 12.6%; in experiment [9], 4.17%; in [10] it was 15%; in experiment [11], -6.77%.
As to `COCc1cn([C@@H]2c3ccccc3C3(CCNCC3)[C@H]2O)nn1`, the Percent Effect is -4.27% in [1]; 9.72% in experiment [2]; 2.64% in experiment [3]; 16.1% in [4]; 6.71% in [5]; 24.7% in [6]. Also, the Percent Effect in experiment [7] was 3.16%; in experiment [8] it was 3.98%; in [9] it was 4.21%; in experiment [10], 10.3%; in experiment [11], -5.28%.
Turning to `O=C(NCC1CCN(Cc2ccsc2)CC1)NC1CC1`, the Percent Effect was 1.05% in [1]; 7.79% in [2]; 2.27% in experiment [3]; -0.902% in experiment [4]; -5.62% in experiment [5]; 14.8% in experiment [6]. Further, the Percent Effect in experiment [7] is 17.2%; in [8], 10.3%; in [9], 2.12%; in experiment [10], 6.41%; in [11] it was -5.17%.

The record behind these values is ChEMBL document CHEMBL3988442, “University of Dundee, Small-Polar-MMV Screening Library” (2021).
